Source: PubChem BioAssay (Tox21)
Inconclusive results are not listed. Where a call stands in place of a potency, no number is given. Values without a mark were called inactive. Active and inactive are the calls of the source. Calls come from the whole dose curve; as a rule, active = well fitted inhibition curve with a large enough effect in the repeat runs; inconclusive = weak or mixed curves; inactive = no such curve, though single readings can be large or run the other way.

What follows are compounds tested against Cytochrome P450 3A4 (Homo sapiens) (UniProt P08684) (assay: Cytochrome P450 Family 3 Subfamily A Member 4 (CYP3A4) small molecule antagonists: luciferase reporter qHTS assay (AID 1671201; note: nearly all actives have a fitted effect of over 50% in size)). Conditions: P450-Glo CYP3A4 enzyme, luciferin luminescence, 1 h; series mostly up to 115 µM.
How it was run: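 P450-Glo CYP3A4 luminescent assay: compounds preincubated 10 min at room temperature with enzyme and proluciferin substrate, NADPH regeneration added, 1 h room-temperature reaction, stopped with luciferin detection reagent; luminescence read after 20 min. Ketoconazole positive control.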
Potency is the fitted concentration of half-maximal effect.

Sequence of Cytochrome P450 3A4 (Homo sapiens) (P08684 whole entry, looked up): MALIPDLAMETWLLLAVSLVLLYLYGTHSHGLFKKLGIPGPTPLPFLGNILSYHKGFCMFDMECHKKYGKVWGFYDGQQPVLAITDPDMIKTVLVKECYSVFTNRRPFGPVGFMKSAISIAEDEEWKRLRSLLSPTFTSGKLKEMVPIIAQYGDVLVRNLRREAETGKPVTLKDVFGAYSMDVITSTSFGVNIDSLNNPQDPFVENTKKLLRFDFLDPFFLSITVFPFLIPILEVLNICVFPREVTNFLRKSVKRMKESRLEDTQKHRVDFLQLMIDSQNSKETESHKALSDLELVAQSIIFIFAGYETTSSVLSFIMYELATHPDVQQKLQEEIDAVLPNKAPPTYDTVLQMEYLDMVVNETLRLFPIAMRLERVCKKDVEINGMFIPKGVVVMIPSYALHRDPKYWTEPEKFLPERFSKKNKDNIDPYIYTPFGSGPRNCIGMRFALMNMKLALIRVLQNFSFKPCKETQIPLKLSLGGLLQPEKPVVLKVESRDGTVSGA

Row | SMILES | Potency | activity change, negative = inhibition
1 | CCSC(=O)N(CC)CC | inactive | 
2 | Cc1c[nH]c2ccccc12 | inactive | 
3 | CC(=O)OCCC1CCCCC1 | inactive | 
4 | C1CCCCC1 | inactive | 
5 | CCCCCCCC(=O)OCCCCCC | inactive | 
6 | COC(C)(C)OC | inactive | 
7 | CCCCCCC(CO)CCCC (stereo not given) | inactive | 
8 | Cc1ccccc1S(N)(=O)=O | inactive | 
9 | CC(C)C(=O)OCCOc1ccccc1 | inactive | 
10 | CCCCCCCCCCCCCCN(C)C |  | -11.1% [at 23.6 µM]
11 | CNc1c2c(nn1C)CCCC2 | inactive | 
12 | COc1cc(S(=O)(=O)Nc2ccccc2)c(OC)cc1N | 3.56 µM (active) | 
13 | CC(C(=O)O)c1ccc(C(=O)c2cccs2)cc1 (stereo not given) | inactive | 
14 | NC(=O)CCCCC(N)=O | inactive | 
15 | CC(CO)(CO)C(=O)O | inactive | 
16 | CC(=O)c1ccc[nH]1 | inactive | 
17 | Oc1cccc2[nH]ccc12 | inactive | 
18 | COc1ccc(C)cc1 | inactive | 
19 | C=Cc1ccc(OC(C)=O)cc1 | inactive | 
20 | O=C(O)CNC(=O)c1ccccc1I | inactive | 
21 | Cc1ccc(Nc2c(F)cccc2Cl)c(CC(=O)O)c1 | inactive | 
22 | Cc1cn([C@H]2C[C@H](F)[C@@H](CO)O2)c(=O)[nH]c1=O | inactive | 
23 | CC(C)N=C=NC(C)C | inactive | 
24 | O=C1OC[C@H](Cc2cccc(O)c2)[C@H]1Cc1cccc(O)c1 | 9.58 µM (active) | 
25 | C[C@@H]1[C@H](O)[C@@H](C)/C=C/C=C\C=C\C=C\C=C\C=C\C=C\[C@H](O[C@@H]2O[C@H](C)[C@@H](O)[C@H](N)[C@@H]2O)C[C@@H]2O[C@](O)(C[C@@H](O)C[C@@H](O)[C@H](O)CC[C@@H](O)C[C@@H](O)CC(=O)O[C@H]1C)C[C@H](O)[C@H]2C(=O)O (stereo in doubt) | inactive | 
